Z-score and composite z-score data for eight compounds are collected here from PubChem BioAssay.

The nature of assay [1]: E. coli DRC41 culture turbidity changes, primary screen, E. coli filamentation inducer project, strain DRC41, OD650, 48 h (AID 1152).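 Note: E. coli MC1000 strain DRC41 lacking acrAB efflux pump and sulA.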 The conditions noted are these: E. coli DRC41 (acrAB sulA), higher = more signal, called active from +8 up or from −8 down.
Assay [2] can be described thus: small-molecule binders of probe aLefty1, primary screen, biochemical, small-molecule microarray, 635/667 nm fluorescence (AID 1153).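 Note: score merges spot fluorescence with signal-to-noise ratio from the scanned slide images.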 The conditions noted are these: higher = more signal.
Assay [3] in a line: PSAC antagonists in infected red cells, primary screen, cell-based, P. falciparum Indochina, OD700, 1 h (AID 1154). The conditions noted are these: P. falciparum Indochina infected RBC osmotic lysis, higher = more signal, called active from +8 up or from −8 down.
Assay [4] is described as follows: PSAC antagonists in infected red cells, primary screen, cell-based, P. falciparum Indochina, OD700, 2 h (AID 1155).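 Note: lysis reports solute entry through the parasite surface anion channel PSAC; channel blockers reduce lysis of infected cells.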 The conditions noted are these: P. falciparum Indochina infected erythrocytes, osmotic lysis OD700; higher = more signal, called active from +8 up or from −8 down.
Assay [5] in a line: osmotic lysis modulators in infected erythrocytes, primary screen, PSAC antagonist project, cell-based, P. falciparum Indochina, OD700, 3 h (AID 1156). The conditions noted are these: higher = more signal, called active from +8 up or from −8 down.
A short description of assay [6]: PSAC antagonists in infected red cells, primary screen, cell-based, P. falciparum Indochina, OD700, 18 h (AID 1157). The conditions noted are these: P. falciparum Indochina infected erythrocytes, osmotic lysis OD700, 18 h; higher = more signal, called active from +8 up or from −8 down.
Assay [7] in a line: modulators of S6 phosphorylation in cells, primary screen, cell-based, A549, cytoblot, luminescence, serum-stimulated (AID 1158).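 Note: serum-stimulated A549 lung adenocarcinoma cells; signal is phosphorylated S6 detected by cytoblot immunostaining with HRP secondary.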 The conditions noted are these: A549 phospho-S6 cytoblot, 5 h, higher = more signal.
For assay [8], the target named is NADPH oxidase 2 (Homo sapiens) (UniProt P04839). Kind of assay: NOX2-dependent H2O2 signal modulators, primary screen, NOX inhibitor project, cell-based, HEK293-NOX2, PMA-stimulated, Amplex Red fluorescence (AID 1159). Note: test concentration not given here. The conditions noted are these: 45 min, higher = more signal, called active from +8 up or from −8 down.
Chain of NADPH oxidase 2 (Homo sapiens) (P04839 whole entry, looked up): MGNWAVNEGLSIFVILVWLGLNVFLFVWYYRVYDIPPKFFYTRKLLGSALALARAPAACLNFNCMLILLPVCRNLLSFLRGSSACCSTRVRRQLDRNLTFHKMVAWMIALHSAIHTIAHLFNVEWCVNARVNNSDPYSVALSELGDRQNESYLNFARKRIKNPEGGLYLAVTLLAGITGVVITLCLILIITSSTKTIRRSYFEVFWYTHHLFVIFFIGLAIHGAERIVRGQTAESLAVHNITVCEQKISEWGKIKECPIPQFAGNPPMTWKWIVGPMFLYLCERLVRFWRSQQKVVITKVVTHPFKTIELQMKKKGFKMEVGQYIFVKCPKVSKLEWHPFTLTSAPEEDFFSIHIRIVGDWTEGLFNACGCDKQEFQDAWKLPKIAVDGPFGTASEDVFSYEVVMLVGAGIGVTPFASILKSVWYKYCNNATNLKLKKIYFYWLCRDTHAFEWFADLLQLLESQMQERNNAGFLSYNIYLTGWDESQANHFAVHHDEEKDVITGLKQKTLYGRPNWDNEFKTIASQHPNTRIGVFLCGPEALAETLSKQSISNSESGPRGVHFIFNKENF
For assay [9], the target named is NADPH oxidase 4 (Homo sapiens) (UniProt Q9NPH5). Kind of assay: NOX4-dependent H2O2 signal modulators, primary screen, NOX inhibitor project, cell-based, HEK293-NOX4, tetracycline-induced, Amplex Red fluorescence (AID 1160). The conditions noted are these: 45 min, higher = more signal, called active from +8 up or from −8 down.
Chain of NADPH oxidase 4 (Homo sapiens) (Q9NPH5 whole entry, looked up): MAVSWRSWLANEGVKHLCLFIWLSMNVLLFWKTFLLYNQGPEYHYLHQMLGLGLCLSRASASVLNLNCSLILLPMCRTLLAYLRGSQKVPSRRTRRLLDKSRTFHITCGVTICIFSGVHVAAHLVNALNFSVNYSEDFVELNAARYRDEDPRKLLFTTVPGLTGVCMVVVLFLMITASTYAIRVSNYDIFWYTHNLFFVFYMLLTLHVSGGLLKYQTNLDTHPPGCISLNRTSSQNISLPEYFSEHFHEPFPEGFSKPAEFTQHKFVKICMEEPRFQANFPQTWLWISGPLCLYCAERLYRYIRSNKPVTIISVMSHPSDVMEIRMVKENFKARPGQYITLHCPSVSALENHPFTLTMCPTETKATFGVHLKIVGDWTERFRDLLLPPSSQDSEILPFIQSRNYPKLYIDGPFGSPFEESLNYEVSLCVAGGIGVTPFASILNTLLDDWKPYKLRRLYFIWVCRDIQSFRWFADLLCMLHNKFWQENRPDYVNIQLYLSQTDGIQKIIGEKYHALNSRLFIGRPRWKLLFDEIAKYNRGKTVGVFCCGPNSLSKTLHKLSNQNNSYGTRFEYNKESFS
Assay [10] concerns the target NADPH oxidase 5 (Homo sapiens) (UniProt Q96PH1). Kind of assay: NOX5-dependent H2O2 signal modulators, primary screen, NOX inhibitor project, cell-based, HEK293-NOX5, Amplex Red fluorescence (AID 1161). Particulars: HEK293-NOX5, ionomycin, 45 min, higher = more signal.

Structures are written as SMILES. Where “and” joins values, the source holds several entries; their conditions need not be identical. Equal values may be shown once. More than one record can exist for a structure, and the calls need not agree. Calls of active or inactive are those of the source.

Chain of NADPH oxidase 5 (Homo sapiens) (Q96PH1 whole entry, looked up): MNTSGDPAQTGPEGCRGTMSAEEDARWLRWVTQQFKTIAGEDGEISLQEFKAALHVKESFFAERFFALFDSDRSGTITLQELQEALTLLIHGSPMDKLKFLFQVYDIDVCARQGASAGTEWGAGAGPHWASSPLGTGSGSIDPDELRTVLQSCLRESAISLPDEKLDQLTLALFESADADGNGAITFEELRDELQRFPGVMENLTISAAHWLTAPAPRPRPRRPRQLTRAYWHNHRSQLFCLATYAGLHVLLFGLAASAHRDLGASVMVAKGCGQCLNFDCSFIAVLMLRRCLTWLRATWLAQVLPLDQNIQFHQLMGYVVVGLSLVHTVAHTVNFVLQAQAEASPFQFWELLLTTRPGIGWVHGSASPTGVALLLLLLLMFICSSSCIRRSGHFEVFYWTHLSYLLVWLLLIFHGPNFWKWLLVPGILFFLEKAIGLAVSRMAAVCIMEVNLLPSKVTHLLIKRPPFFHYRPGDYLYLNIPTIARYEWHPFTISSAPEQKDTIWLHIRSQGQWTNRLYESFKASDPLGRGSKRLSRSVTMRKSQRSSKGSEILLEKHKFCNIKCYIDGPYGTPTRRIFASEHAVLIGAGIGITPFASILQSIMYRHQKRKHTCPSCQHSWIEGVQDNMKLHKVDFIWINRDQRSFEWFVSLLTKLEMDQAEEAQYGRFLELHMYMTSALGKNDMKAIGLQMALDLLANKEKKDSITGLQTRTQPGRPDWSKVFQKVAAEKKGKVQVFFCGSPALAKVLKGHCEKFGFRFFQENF

Consider `COC(=O)C1=C(C)N(Cc2ccccc2)[C@]23O[C@](C(=O)OC)(C(=O)N2[C@@H]1c1ccccc1)[C@H]1C(=O)N(C)C(=O)[C@H]13`, for which the z-score in assay [1] was 0.903 (inactive) and 0.564 (inactive); in assay [3] it was 1.35 (inactive) and -0.228 (inactive); in [4], 0.719 (inactive) and -1.26 (inactive); in assay [5] it was 0.501 (inactive) and -0.562 (inactive); in [6] it was 0.248 (inactive) and -1.16 (inactive); in assay [7], 0.486 and 0.567. Besides, the z-score in [8] was -0.56 (inactive) and -0.171 (inactive); in [9], -0.329 (inactive) and 0.811 (inactive); in assay [10], 1.57 and 0.888. Besides, in assay [2], the composite z-score was -0.0418 and 0.223.
`COC(=O)C1=C(C)N(Cc2ccccc2)[C@]23O[C@](C(=O)OC)(C(=O)N2[C@@H]1c1ccccc1)[C@@H](C(=O)OC)[C@H]3C(=O)OC`: the z-score in assay [1] was 0.514 (inactive) and 0.184 (inactive); in assay [3], 0.295 (inactive) and 0.114 (inactive); in assay [4], 0.185 (inactive) and 0.319 (inactive); in assay [5], 0.285 (inactive) and -0.414 (inactive); in [6], -0.022 (inactive) and 0.17 (inactive); in assay [7] it was -0.046 and 0.635. Besides, the z-score in [8] is 1.8 (inactive) and -0.506 (inactive); in assay [9] it was -1.42 (inactive) and -0.0445 (inactive); in assay [10], 0.371 and 0.422. Moreover, the composite z-score in assay [2] is -0.282 and -0.0011.
On to `C=CCN(C(=O)C(c1cccs1)N(C(=O)/C=C\C(=O)O)C(C)(C)CO)c1ccc(OC)cc1` (stereo not given), for which the z-score in assay [1] was 3.97 (inactive) and 3.23 (inactive); in assay [3], 0.292 (inactive) and 3.92 (inactive); in assay [4], -0.775 (inactive) and -0.466 (inactive); in assay [5], 0.029 (inactive) and -0.675 (inactive); in assay [6] it was -1.05 (inactive) and -1.12 (inactive); in assay [7], 1.97 and 1.04. Also, the z-score in assay [8] was 0.0253 (inactive) and -0.0835 (inactive); in assay [9], -0.464 (inactive) and -0.814 (inactive); in assay [10], -0.126 and 0.853. Besides, the composite z-score in assay [2] was -0.0722 and 0.121.
As for `CCOC(=O)C[C@H]1[C@H](OC(=O)c2ccccc2-c2ccccc2)[C@@H](NC(=O)Cc2ccc(OC)cc2)c2cc(OCCCO)ccc2N1C(=O)c1ccc2ccccc2n1`, the z-score was 2.19 (inactive) and 1.32 (inactive) in assay [1]; 3.8 (inactive) and 1.18 (inactive) in assay [3]; 0.674 (inactive) and 0.879 (inactive) in assay [4]; 0.366 (inactive) and -0.295 (inactive) in assay [5]; 0.329 (inactive) and 0.627 (inactive) in assay [6]; 0.661 and 0.0515 in assay [7]. The z-score in [8] is -0.488 (inactive) and 1.54 (inactive); in [9], 0.946 (inactive) and 0.859 (inactive); in assay [10], 0.365 and 0.0653. In assay [2], the composite z-score is -0.012 and -0.0186.
Regarding `C=CCN(CCCC)C(=O)C1N(c2c(Cl)cccc2CO)C(=O)C2C(C(=O)O)C3C=CC21O3` (stereo not given), the z-score in assay [1] was -0.074 (inactive) and 2.24 (inactive); in assay [3], 1.2 (inactive) and 1.94 (inactive); in assay [4] it was 1.05 (inactive) and 0.871 (inactive); in [5], 0.116 (inactive) and 0.127 (inactive); in assay [6], 0.162 (inactive) and 0.432 (inactive); in [7] it was -0.352 and 0.113. For the same compound, the z-score was 0.6 (inactive) and 0.353 (inactive) in assay [8]; -0.381 (inactive) and -0.863 (inactive) in assay [9]; -0.708 and 0.0892 in assay [10]. Also, the composite z-score in assay [2] was -0.0544 and 0.452.
Consider `C[C@@]1([C@@H](NC(=O)Cc2ccccc2)c2ccc(-c3ccccc3)cc2)C[C@H]1C1CCCCC1`, for which the z-score in assay [1] is -1.01 (inactive) and -1.14 (inactive) and -2.63 (inactive); in [3], 2.55 (inactive) and 0.584 (inactive) and 10.1 (active); in assay [4], -0.208 (inactive) and 0.325 (inactive) and 1.68 (inactive); in assay [5], 1.01 (inactive) and 1.19 (inactive) and 0.922 (inactive); in assay [6], -1.51 (inactive) and 0.741 (inactive) and 0.644 (inactive); in [7] it was 1.28 and -0.396 and -0.729. For the same compound, the z-score in assay [8] is -4.2 (inactive) and -0.505 (inactive) and -1.36 (inactive); in assay [9], -5.91 (inactive) and -3.11 (inactive) and -1.7 (inactive); in [10] it was -3.09 and 0.173 and 0.832. The composite z-score in [2] is 1.31 and 1.96 and -0.533.
In the case of `C=CCN(C(=O)C1N(CCCCCCO)C(=O)C2C(C(=O)O)C3C=CC21O3)c1ccc(OC)cc1` (stereo not given), the z-score was 2.17 (inactive) and 0.932 (inactive) in assay [1]; 0.12 (inactive) and -0.718 (inactive) in assay [3]; -1.31 (inactive) and 0.0039 (inactive) in assay [4]; -0.398 (inactive) and -0.196 (inactive) in [5]; -1.43 (inactive) and -0.157 (inactive) in assay [6]; 0.441 and -0.173 in [7]. For the same compound, the z-score in assay [8] is 0.846 (inactive) and 0.381 (inactive); in assay [9] it was -0.0568 (inactive) and -0.682 (inactive); in assay [10] it was 1.3 and 0.105. The composite z-score in assay [2] was 0.153 and 0.659.
As to `CCOC(=O)CCN1C(=O)[C@H]2[C@H]3[C@H](O)[C@H](O)CC(=NNC(=O)OCC)[C@@H]3CC[C@H]2C1=O`, the z-score in [1] was 0.542 (inactive); in assay [3], -0.48 (inactive); in assay [4] it was 0.189 (inactive); in [5] it was -0.602 (inactive); in assay [6], -0.0634 (inactive); in assay [7], -0.494. Also, the z-score in [8] was -0.489 (inactive); in assay [9], 0.916 (inactive); in [10], 0.754. This compound also returned a composite z-score in [2] of -0.193.
